aSyn yeast inh – inhibitors of alpha-synuclein toxicity in yeast; 370,000 tested, 0.14% active; AID 652106; Potency, µM (series often up to 46.1 µM), without a hit: at the top dose growth rescue (activation), hits mostly activators; Yeast expressing alpha-synuclein, growth rescue, BacTiter-Glo, 24 h; also: % of control where 0% means no effect; nearly all actives have a fitted effect of over 65% in size
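Rescue of yeast growth: cells expressing toxic alpha-synuclein, induced in galactose at OD600 0.02, incubated with compound 24 h at 30 C. ATP luminescence quantified growth; inhibitors of toxicity appear as activators.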
Mito fusion act – blocks mitochondrial division or promotes mitochondrial fusion. S. cerevisiae fusion-defective mutant growth rescue, CellTiterGlo 48 h. Potency, µM (top dose mostly 46.1 µM), inactives show top-dose growth rescue (activation), most hits filed as activators. 320,000 tested, 0.23% active. AID 485298; also: % of control where 0% means no effect; nearly all actives have a fitted effect of over 45% in size
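Temperature-sensitive fusion-defective S. cerevisiae (e.g. fzo1-1, mgm1-5) were grown with compound in YPEG medium (3% ethanol, 3% glycerol) for 48 hours at 37C. Growth rescue was measured as viability by CellTiterGlo luminescence after 10 minutes at ambient.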
TDP43 rescue – inhibitors of TDP-43 toxicity in yeast | TDP-43 expressing yeast growth rescue, BacTiter-Glo, 24 h | Potency, µM (titrated, usually from 46.1 µM), inactives show at the top dose growth rescue (activation), usual class: activators | 410,000 tested, 1.8% active; also: % of control where 0% means no effect; nearly all actives have a fitted effect of over 50% in size
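Yeast expressing TDP-43 (pregrown in raffinose, seeded at OD600=0.02 in galactose medium) exposed to compounds 24 hr at 30 deg C. Growth read by BacTiter-Glo luminescence; rescue of toxicity appears as increased signal.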
Abeta rescue – A-beta toxicity reversal in yeast; AID 1347071; yeast expressing A-beta42, growth rescue, OD600, 48 h; response scale: 0% DMSO, 100% iron-clioquinol control; Potency, µM (highest dose often 46.1 µM), actives largely listed as activators; 410,000 tested, 0.063% active; also: nearly all actives have a fitted effect of over 55% in size
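Yeast A-beta toxicity model in growth medium with pinned compounds, 48 h at 30 C; growth read as absorbance at 600 nm. Normalized to FeCl3/clioquinol equimolar mix (positive) and DMSO (negative).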
FUS suppressor – FUS proteinopathy suppression in yeast. S. cerevisiae FUS-expressing, growth rescue, OD600, 24 h. Potency, µM (highest dose often 76.6 µM), hits mostly activators. 390,000 tested, 0.24% active;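 also: plate controls were DMSO vehicle for no effect and reference control for full effect; nearly all actives have a fitted effect of over 55% in size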
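Steps: raffinose overnight preculture; dilution to OD 0.005 in 2% galactose minimal medium; compound addition (concentration series); 24hr at 30C, 99% humidity; absorbance read at 600 nm.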
* hit, by the source's call; i = inactive; ? = inconclusive; nt = no result shown; ! = not active in a repeat; [ ] = dose if it differs, or a comment. Rows were chosen to be rich in hits. Some 2.2% of all compounds tested hit in one or more screens of this group. Calls follow the shape of the dose curve; as a rule, active = well fitted curve in the direction sought with a large enough effect; inconclusive = small, poorly fitted or top-dose-only effect, or another doubt; inactive = no such curve, though single readings can be large; an effect the other way counts as inactive or inconclusive. Potency is read from the fitted curve at half-maximal effect.

SMILES	aSyn yeast inh	Mito fusion act	TDP43 rescue	Abeta rescue	FUS suppressor
COc1ccccc1C(=O)Nc1nnc(-c2ccc(Cl)cc2)o1	5%	24%	13µM*	i	i
O=C(O)COc1ccccc1	-11%	-9%	4%	i	i
Cc1ccc(Cn2nnnc2CN2CCC(n3nnc4cc(C(F)(F)F)ccc43)CC2)cc1	14%	11%	?	i	i
Cc1cccc(OC(=O)n2c(=S)oc3cc(Cl)ccc32)c1	-36%	?	-31%	i	nt
Cc1cc(N(C)C)ccc1N=Nc1ccc(N)cc1	-16%	nt	13µM*	i	i
Cc1ccc(NC(=O)CN2C(=O)CN=C(c3ccccc3)c3ccccc32)cc1	nt	-1%	3%	i	i
ClCCN(CCCl)c1ccc(/C=C/c2ccnc3ccccc23)cc1	-41%	nt	nt	nt	nt
COc1ccc2c(c1)C13CCCCC1C(C2)N(C)CC3 (centres undefined)	2%	-30%	nt	nt	nt
C=CCN1CC[C@]23c4c5ccc(O)c4O[C@@H]2/C(=N/N=C2\CC[C@@]4(O)C6Cc7ccc(O)c8c7[C@@]4(CCN6CC=C)[C@@H]2O8)CC[C@@]3(O)C1C5	-14%	?	nt	nt	nt
O=S(=O)(c1cccc2ccccc12)N1Cc2ccccc2-n2nncc2C1	0%	nt	20µM*	i	i
Cc1cc([C@@H]2CCCN2C)on1	2%	-30%	nt	nt	nt
COC(=O)C1=C(c2cccc3c2S(=O)(=O)c2ccccc2-3)C[C@@H]2CC[C@H]1N2C(=O)N1CCc2cc(OC)c(OC)cc2C1	0%	-12%	?	i	20µM*
NC(=O)CI	1%	-37%	nt	nt	nt
CC[C@@]1(O)C(=O)OCc2c1cc1n(c2=O)Cc2cc3ccccc3nc2-1	18%	13µM*!	nt	nt	nt
OC1CCC(Nc2ccn3nc(-c4cccc(OCc5ccccc5)c4)cc3n2)CC1 (centres undefined)	-20%	nt	35µM*	i	?
COC(=O)C1=C(c2cccc(OCc3ccccc3)c2)C[C@@H]2CC[C@H]1N2C(=O)NCCOc1ccc(OC)cc1	-7%	18%	25%	i	?
Cc1ccc(NC(=O)C2CCN(C(=O)c3cnn(-c4ccccc4)c3-n3cccc3)CC2)cc1Cl	nt	nt	35µM*	i	i
COc1c(C)cc(Br)cc1C(=O)Nc1ccc(-c2nc3ncccc3o2)cc1	nt	nt	?	i	i
CC(C)(Oc1ccc(Cl)cc1)C(=O)OCC(=O)N1CCN(c2ccccc2)CC1	13%	2%	14µM*	i	i
C[C@]12CC[C@H](O)CC1=CC[C@@H]1[C@@H]2CC[C@]2(C)C(=O)CC[C@@H]12	?	nt	16µM*	i	i
O=c1[nH]cc(F)c(=O)[nH]1	9%	2.9µM*!	0%	i	i
CC(C(=O)c1ccc(Cl)cc1Cl)n1cncn1 (centres undefined)	15%	8%	15%	i	i
Cc1c(C(c2ccc(Cl)cc2Cl)c2c(O)c3ccccc3oc2=O)c(=O)n(-c2ccccc2)n1C (centres undefined)	3%	25%	10µM*	i	i
Cc1ccccc1-n1nc(C)c2c1NC(=O)CSC2c1ccccc1C(F)(F)F (centres undefined)	nt	nt	35µM*	i	i
NC(CCc1ccccc1)c1csc(NC(=O)Nc2ccccc2Oc2ccccc2)n1 (centres undefined)	-49%	nt	9%	i	?
Cc1ccc(NC(=O)CN2C(=O)CN=C(c3ccccc3)c3cc(Cl)ccc32)cc1	?	26%	14µM*	i	?
